# Assay outcomes (PubChem)
# Shown are actives, neighbours in structure and some others; about 2.8% of the full set was active somewhere.
# HGIII-sPLA2 inh = human group III sPLA2 inhibitors, primary screen, biochemical, QFRET, BODIPY PC-A2 liposome substrate | actives 0.56% (n = 370,000) | QFRET BODIPY PC-A2 liposome hydrolysis, fluorescence | Group 3 secretory phospholipase A2 (Homo sapiens), Q9NZ20 | inhibition, % at 12.2 µM;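 active = inhibition above mean plus 3 SD of compounds lying within the high and low control bounds, cut at about 19% in these data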;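 note: 0% = median of test compound wells and 100% = no enzyme DMSO wells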
# Target sequence (Q9NZ20 whole entry, looked up): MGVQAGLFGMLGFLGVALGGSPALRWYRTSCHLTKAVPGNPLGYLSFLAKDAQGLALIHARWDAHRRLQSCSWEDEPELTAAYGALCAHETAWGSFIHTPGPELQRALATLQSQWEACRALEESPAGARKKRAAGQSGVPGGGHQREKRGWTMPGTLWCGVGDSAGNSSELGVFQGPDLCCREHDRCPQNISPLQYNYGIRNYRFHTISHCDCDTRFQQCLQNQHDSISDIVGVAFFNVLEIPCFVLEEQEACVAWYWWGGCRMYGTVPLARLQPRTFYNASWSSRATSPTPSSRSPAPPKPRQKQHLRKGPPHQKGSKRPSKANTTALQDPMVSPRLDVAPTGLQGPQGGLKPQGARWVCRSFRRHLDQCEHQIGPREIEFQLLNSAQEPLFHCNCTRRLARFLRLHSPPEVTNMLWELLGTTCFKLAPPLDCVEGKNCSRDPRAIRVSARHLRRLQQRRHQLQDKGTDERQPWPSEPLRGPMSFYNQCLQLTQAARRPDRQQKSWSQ
# MsrA act = bovine MsrA enzyme activators, primary screen, biochemical, absorbance, HTS. Methionine sulfoxide reductase A (Bos taurus). actives 0.3% (n = 360,000). purified bovine MsrA, absorbance read-out. AID 602163, 2012. activation, % at 10.6 µM; in the data active = activation above about 7.5%;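 note: 0% = vehicle and 100% = reference activator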
# MsrA inhibitor = bovine MsrA enzyme inhibitors, primary screen, biochemical, absorbance, HTS; purified bovine MsrA, absorbance read-out; AID 651718, 2012; actives 0.75% (n = 360,000); inhibition, % at 15.5 µM;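 note: 0% = vehicle wells with enzyme and 100% = reference inhibitor wells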
# rCAG binder = binders of r(CAG) RNA repeats, primary screen, biochemical, fluorescence. AID 651821, 2012. inhibition, % at 3 µM. actives 1.3% (n = 370,000). r(CAG) RNA repeat, TO-PRO-1 dye displacement fluorescence;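 active = inhibition above the plate cutoff, the mean of all test compounds on that plate plus 3 SD, cut at about 35% in these data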;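 note: 0% = DMSO alone and 100% = 100 µM mitoxantrone as full dye displacement; higher means more dye released from RNA so lower well fluorescence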
# MsrA conf = bovine MsrA inhibitors, retest, confirmation, biochemical, absorbance, HTS; AID 651822, 2012; shares compounds with MsrA inhibitor; inhibition, % at 15.5 µM; actives 41% (n = 2,300); purified bovine MsrA, absorbance read-out;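 note: coupled to thioredoxin reductase with NADPH and selenocystamine and DMSO as substrate; 0% = vehicle only and 100% = full effect of reference inhibitor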
# Numbers without * were called inactive; · = not tested or not shown. Cut-off read from the data, not from the text of the source, unless noted: active = inhibition above about 4.5%; inactive = the rest.
SMILES,HGIII-sPLA2 inh,MsrA act,MsrA inhibitor,rCAG binder,MsrA conf
COc1ccc(/C=N/NC(=O)c2cc(=O)[nH]c3ccccc23)cc1OC,3.3,-16.8,4.7*,-3.6,3.5
CC(Oc1ccc2cc(-c3ccccc3)c(=O)oc2c1)C(=O)NCC1CCC(C(=O)O)CC1 (configuration not stated),-0.1,-10.4,6.3*,6.9,4.3
COc1ccccc1OCC(=O)NNC(=S)NC(=O)c1ccco1,2.2,1.1,0.5,4.6,·
Cc1c(C(=O)N/N=C/c2cccs2)nc2ccccn12,12.0,-0.9,6.6*,4.5,6.4*
O=C(CCc1c[nH]c2ccccc12)N/N=C/c1ccc2c(c1)OCO2,-65.4,-12.2,1.7,3.8,·
CCOC(=O)c1nnn(-c2nonc2-n2cccc2)c1CCl,-2.6,-5.8,6.4*,4.7,5.3*
O=C(N/N=C/c1ccc([N+](=O)[O-])cc1)c1cc(C2CC2)[nH]n1,4.0,-3.0,5.3*,2.2,5.3*
O=C(N/C(=C/c1ccc(Br)cc1)c1nc2ccccc2[nH]1)c1ccco1,-17.4,-7.5,5.9*,11.5,3.6
CCN1C(=O)/C(=C\N(C)C)NC1=S,5.0,-7.4,5.0*,-3.6,2.8
O=S(=O)(c1ccc2ccccc2c1)N1CCN(S(=O)(=O)N2CCCCC2)CC1,1.8,-0.9,0.2,-0.6,·
O=[N+]([O-])c1cnc(Nc2ccc(Cl)cn2)c([N+](=O)[O-])c1,1.6,1.6,6.1*,-0.3,8.0*
CC(C)(C)C(=O)N1CCC2CC1c1cc(-c3ccc4c(c3)OCO4)ccc12 (configuration not stated),3.6,-1.9,-0.5,6.2,·
Nc1ccc(Cl)c(NC(=O)c2cccs2)c1,-0.4,2.6,0.3,3.7,·
CCC(Cc1ccccc1)NC(=O)C1CCN(S(=O)(=O)c2c(C)noc2C)CC1 (configuration not stated),3.3,-3.3,-0.1,-5.5,·
COc1ccc(-c2cc(=O)oc3cc(OCC(=O)NCC4CCC(C(=O)O)CC4)ccc23)cc1 (configuration not stated),4.3,3.9,4.9*,14.8,2.8
N#CC(c1ccc(O)cc1)N1CCN(C(C#N)c2ccc(O)cc2)CC1 (configuration not stated),4.0,-4.7,5.0*,2.2,1.2
CCN(C(=O)COC(=O)c1cc([N+](=O)[O-])ccc1N1CCOCC1)c1ccccc1,4.9,-1.4,9.8*,0.1,5.5*
Cc1ccc(N=C2NC(=O)/C(=C/c3cccn3C)S2)cc1,-8.9,0.3,1.0,15.7,·
COc1cc(/C=N/Nc2nc(=O)[nH]nc2C)ccc1O,4.0,-7.8,4.7*,-2.6,5.4*
Cc1c(Cl)cccc1N=c1c([N+](=O)[O-])nn(-c2ccccc2)n1O,-2.3,-4.0,0.0,0.8,·
Cc1ccc(OCCCC(=O)Nc2ccc(S(=O)(=O)Nc3ccccn3)cc2)cc1,8.7,0.2,1.2,0.1,·
CO/N=C/C(C#N)=C/c1ccc(OC)c(OC)c1,2.4,-3.6,5.1*,-3.7,3.0
COc1cccc(/C=N/NC(=O)c2cnccn2)c1,0.2,-7.7,-0.3,-2.0,·
O=S(=O)(O)Sc1ccccc1,13.8,-8.0,8.5*,3.8,1.6
COc1cc(/C=N/N(C)c2ccccc2)ccc1O,0.6,-1.4,5.3*,7.2,4.2
SMILES,HGIII-sPLA2 inh,MsrA act,MsrA inhibitor,rCAG binder,MsrA conf
CCCC1S/C(=N/N=C/c2cccs2)NC1=O (configuration not stated),5.5,-5.6,3.4,3.4,·
NS(=O)(=O)c1cccc(NC(=O)/C=C/c2cccs2)c1,-5.0,-4.3,5.1*,2.4,4.4
O=C(NCCc1ccccc1)c1coc(=O)c(Br)c1,2.7,-16.3,5.6*,-4.0,6.5*
COc1cc(/C=N/NC(=O)c2cccc(C(=O)N/N=C/c3ccc(O)c(OC)c3)n2)ccc1O,-10.7,-2.6,6.6*,7.3,3.2
CC1(C)OC(=O)C(=NNc2ccccc2C(=O)O)C(=O)O1,7.0,-4.6,4.9*,-1.9,2.4
CN(C)N=Nc1nc2c(c(=O)n(C)c(=O)n2C)n1C,5.3,-3.7,5.8*,-3.4,4.5
CCOc1ccc(NC(=O)CC2CC(C)(C)OC2=O)cc1 (configuration not stated),0.1,1.7,-1.6,1.0,·
Cc1ccc(C2=N/C(=C\N3CCCCC3)C(=O)O2)cc1,2.6,-15.1,6.1*,2.0,5.9*
O=[N+]([O-])c1cccc(/C=N/n2c(C3CCCCC3)n[nH]c2=S)c1,8.4,-0.2,5.0*,5.5,12.6*
CCN(CC)CCOC(=O)c1ccc(NC(=O)/C=C/c2cccs2)cc1,3.4,-2.2,5.5*,-6.8,2.7
